{"source": "PubChem BioAssay (NCI)", "key": {"[1]": {"test": "NCI Yeast Anticancer Drug Screen. Data for the rad52 strain (AID 147);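 note: 0% = growth of vehicle-treated control cultures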", "conditions": "S. cerevisiae rad52 mutant growth inhibition, stronger effect = higher value", "procedure,_shortened": "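DNA repair-defective yeast; compound exposure; growth scored against vehicle controls.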"}, "[2]": {"test": "NCI Yeast Anticancer Drug Screen. Data for the wt1 strain (AID 149);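 note: 0% = growth of vehicle-treated wt1 cultures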", "conditions": "S. cerevisiae wt1 strain (SPY 50644) growth inhibition, stronger effect = higher value", "procedure,_shortened": "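Measured: growth of wt1 yeast under compound versus vehicle treatment, reported as inhibition.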"}, "[3]": {"test": "NCI Yeast Anticancer Drug Screen. Data for the rad50EPP+ strain (AID 151);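 note: 0% = growth of vehicle-treated control cultures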", "conditions": "S. cerevisiae rad50 mutant strain, stronger effect = higher value", "procedure,_shortened": "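rad50EPP+ yeast treated with test compounds. Readout: growth vs vehicle control.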"}, "[4]": {"test": "NCI Yeast Anticancer Drug Screen. Data for the mgt1 strain (AID 153)", "conditions": "S. cerevisiae mgt1 mutant growth inhibition, stronger effect = higher value", "procedure,_shortened": "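Growth inhibition relative to vehicle controls was scored for the mgt1 yeast strain after compound exposure.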"}, "[5]": {"test": "NCI Yeast Anticancer Drug Screen. Data for the rad50 strain (AID 155);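 note: 0% = growth of vehicle-only cultures of the same strain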", "conditions": "S. cerevisiae rad50 strain growth inhibition, stronger effect = higher value", "procedure,_shortened": "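Growth of the mutant yeast was measured after compound exposure and referenced to vehicle-treated cultures.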"}, "[6]": {"test": "NCI Yeast Anticancer Drug Screen. Data for the mec2-1 strain (AID 157)", "conditions": "S. cerevisiae mec2-1 strain, stronger effect = higher value", "procedure,_shortened": "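Growth inhibition is read against vehicle-treated controls after compound exposure of the mec2-1 yeast strain, which is defective in DNA damage repair or cell cycle control.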"}, "[7]": {"test": "NCI Yeast Anticancer Drug Screen. Data for the rad14 strain (AID 159);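 note: 0% = growth of vehicle-treated control cultures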", "conditions": "S. cerevisiae rad14 strain growth inhibition, stronger effect = higher value", "procedure,_shortened": "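Here, inhibition of yeast growth was measured after compound exposure, using a strain with a genetic defect in DNA damage repair and vehicle-treated cultures as the reference.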"}, "[8]": {"test": "NCI Yeast Anticancer Drug Screen. Data for the sgs1 mgt1 strain (AID 161);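 note: 0% = growth of cultures given vehicle only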", "conditions": "S. cerevisiae sgs1 mgt1 strain, stronger effect = higher value", "procedure,_shortened": "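Growth of a repair-deficient yeast mutant was monitored after compound treatment and expressed as inhibition relative to vehicle-treated cultures.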"}, "[9]": {"test": "NCI Yeast Anticancer Drug Screen. Data for the cln2 rad14 strain (AID 165);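 note: 0% = growth equal to vehicle treated cultures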", "conditions": "S. cerevisiae cln2 rad14 strain, stronger effect = higher value", "procedure,_shortened": "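Growth inhibition, relative to vehicle-treated controls, is the read-out. The test organism is a yeast strain with defined genetic alterations, cln2 rad14.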"}, "[10]": {"test": "NCI Yeast Anticancer Drug Screen. Data for the bub3 strain (AID 167)", "conditions": "S. cerevisiae bub3 mutant strain, stronger effect = higher value", "procedure,_shortened": "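Whole-cell yeast assay. The mutant strain was incubated with compounds, and growth inhibition was determined by comparison with vehicle-treated cells.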"}, "[11]": {"test": "NCI Yeast Anticancer Drug Screen. Data for the wt2 strain (AID 169);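 note: 0% = growth of vehicle-treated yeast cultures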", "conditions": "S. cerevisiae wt2 strain growth inhibition, stronger effect = higher value", "procedure,_shortened": "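Compound exposure of yeast; growth compared with vehicle controls; inhibition reported.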"}, "[12]": {"test": "NCI Yeast Anticancer Drug Screen. Data for the mlh1 strain (AID 171);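 note: 0% = growth of vehicle-treated control cultures of the same strain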", "conditions": "S. cerevisiae mlh1 strain growth inhibition, stronger effect = higher value", "procedure,_shortened": "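Compounds are applied to a genetically altered yeast strain, and its growth is compared with that of vehicle-treated cultures to give percent inhibition.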"}, "[13]": {"test": "NCI Yeast Anticancer Drug Screen. Data for the sgs1 strain (AID 173);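 note: 0% = growth of vehicle-only control cultures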", "conditions": "S. cerevisiae sgs1 mutant, stronger effect = higher value", "procedure,_shortened": "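Compounds applied to genetically altered yeast; growth compared with vehicle-treated cultures to give % inhibition.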"}, "[14]": {"test": "NCI Yeast Anticancer Drug Screen. Data for the mlh1 rad18 strain (AID 175)", "conditions": "S. cerevisiae mlh1 rad18 strain growth inhibition, stronger effect = higher value", "procedure,_shortened": "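Cells of a genetically altered yeast strain, deficient in DNA damage repair, were treated with compound. Their growth was then compared with that of vehicle-treated cultures to give inhibition.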"}, "[15]": {"conditions": "at 5.0 µM (retest, dose inferred, filed as 0.5)"}, "[16]": {"conditions": "at 50.0 µM (retest, dose inferred, filed as 5.0)"}}, "note": "The panel holds about 79,000 compounds, 15% with a hit somewhere; the sample as a whole holds those more often. Values without a mark were called inactive. Calls of active or inactive are those of the source. Cut-off read from the data, not from the text of the source: active = growth inhibition above about 70%; inactive = the rest.", "data": [{"smiles": "O=C1OC(C2=CC(=O)c3ccccc3C2=O)C(Cl)=C1Cl", "note": "(stereo not drawn)", "values": [{"measurement": "growth inhibition", "setting": "[1]; at 1.2 µM", "result": 3, "unit": "%"}, {"measurement": "growth inhibition", "setting": "[1]; at 3.7 µM", "result": 15, "unit": "%"}, {"measurement": "growth inhibition", "setting": "[1]; at 11.0 µM", "result": 46, "unit": "%"}, {"measurement": "growth inhibition", "setting": "[1]; at 33.0 µM", "result": "89% (active)"}, {"measurement": "growth inhibition", "setting": "[1]; at 100.0 µM", "result": "91% (active)"}, {"measurement": "growth inhibition", "setting": "[2]; at 1.2 µM", "result": 1, "unit": "%"}, {"measurement": "growth inhibition", "setting": "[2]; at 3.7 µM", "result": 9, "unit": "%"}, {"measurement": "growth inhibition", "setting": "[2]; at 11.0 µM", "result": 9, "unit": "%"}, {"measurement": "growth inhibition", "setting": "[2]; at 33.0 µM", "result": 14, "unit": "%"}, {"measurement": "growth inhibition", "setting": "[2]; at 100.0 µM", "result": 28, "unit": "%"}, {"measurement": "growth inhibition", "setting": "[3]; at 1.2 µM", "result": 3, "unit": "%"}, {"measurement": "growth inhibition", "setting": "[3]; at 3.7 µM", "result": 13, "unit": "%"}, {"measurement": "growth inhibition", "setting": "[3]; at 11.0 µM", "result": 47, "unit": "%"}, {"measurement": "growth inhibition", "setting": "[3]; at 33.0 µM", "result": "81% (active)"}, {"measurement": "growth inhibition", "setting": "[3]; at 100.0 µM", "result": "82% (active)"}, {"measurement": "growth inhibition", "setting": "[4]; at 1.2 µM", "result": -1, "unit": "%"}, {"measurement": "growth inhibition", "setting": "[4]; at 3.7 µM", "result": 0, "unit": "%"}, {"measurement": "growth inhibition", "setting": "[4]; at 11.0 µM", "result": 1, "unit": "%"}, {"measurement": "growth inhibition", "setting": "[4]; at 33.0 µM", "result": 12, "unit": "%"}, {"measurement": "growth inhibition", "setting": "[4]; at 100.0 µM", "result": 24, "unit": "%"}, {"measurement": "growth inhibition", "setting": "[5]; at 1.2 µM", "result": 0, "unit": "%"}, {"measurement": "growth inhibition", "setting": "[5]; at 3.7 µM", "result": 1, "unit": "%"}, {"measurement": "growth inhibition", "setting": "[5]; [15]", "result": 5, "unit": "%"}, {"measurement": "growth inhibition", "setting": "[5]; at 11.0 µM", "result": 11, "unit": "%"}, {"measurement": "growth inhibition", "setting": "[5]; at 33.0 µM", "result": 30, "unit": "%"}, {"measurement": "growth inhibition", "setting": "[5]; [16]", "result": 44, "unit": "%"}, {"measurement": "growth inhibition", "setting": "[5]; at 50.0 µM", "result": "86.3% (active)"}, {"measurement": "growth inhibition", "setting": "[5]; at 100.0 µM", "result": 47, "unit": "%"}, {"measurement": "growth inhibition", "setting": "[6]; at 1.2 µM", "result": -1, "unit": "%"}, {"measurement": "growth inhibition", "setting": "[6]; at 3.7 µM", "result": 6, "unit": "%"}, {"measurement": "growth inhibition", "setting": "[6]; [15]", "result": 1, "unit": "%"}, {"measurement": "growth inhibition", "setting": "[6]; at 11.0 µM", "result": 14, "unit": "%"}, {"measurement": "growth inhibition", "setting": "[6]; at 33.0 µM", "result": 34, "unit": "%"}, {"measurement": "growth inhibition", "setting": "[6]; [16]", "result": 47, "unit": "%"}, {"measurement": "growth inhibition", "setting": "[6]; at 50.0 µM", "result": "80.9% (active)"}, {"measurement": "growth inhibition", "setting": "[6]; at 100.0 µM", "result": 56, "unit": "%"}, {"measurement": "growth inhibition", "setting": "[7]; at 1.2 µM", "result": 0, "unit": "%"}, {"measurement": "growth inhibition", "setting": "[7]; at 3.7 µM", "result": 4, "unit": "%"}, {"measurement": "growth inhibition", "setting": "[7]; at 11.0 µM", "result": 12, "unit": "%"}, {"measurement": "growth inhibition", "setting": "[7]; at 33.0 µM", "result": 37, "unit": "%"}, {"measurement": "growth inhibition", "setting": "[7]; at 100.0 µM", "result": 69, "unit": "%"}, {"measurement": "growth inhibition", "setting": "[8]; [15]", "result": 17, "unit": "%"}, {"measurement": "growth inhibition", "setting": "[8]; [16]", "result": "78% (active)"}, {"measurement": "growth inhibition", "setting": "[8]; at 50.0 µM", "result": "95.5% (active)"}, {"measurement": "growth inhibition", "setting": "[9]; [15]", "result": 0, "unit": "%"}, {"measurement": "growth inhibition", "setting": "[9]; [16]", "result": 51, "unit": "%"}, {"measurement": "growth inhibition", "setting": "[9]; at 50.0 µM", "result": "95.3% (active)"}, {"measurement": "growth inhibition", "setting": "[10]; at 1.2 µM", "result": 3, "unit": "%"}, {"measurement": "growth inhibition", "setting": "[10]; at 3.7 µM", "result": -1, "unit": "%"}, {"measurement": "growth inhibition", "setting": "[10]; [15]", "result": -1, "unit": "%"}, {"measurement": "growth inhibition", "setting": "[10]; at 11.0 µM", "result": -2, "unit": "%"}, {"measurement": "growth inhibition", "setting": "[10]; at 33.0 µM", "result": 2, "unit": "%"}, {"measurement": "growth inhibition", "setting": "[10]; [16]", "result": 6, "unit": "%"}, {"measurement": "growth inhibition", "setting": "[10]; at 50.0 µM", "result": 57.4, "unit": "%"}, {"measurement": "growth inhibition", "setting": "[10]; at 100.0 µM", "result": 12, "unit": "%"}, {"measurement": "growth inhibition", "setting": "[11]; at 1.2 µM", "result": 1, "unit": "%"}, {"measurement": "growth inhibition", "setting": "[11]; at 3.7 µM", "result": 1, "unit": "%"}, {"measurement": "growth inhibition", "setting": "[11]; at 11.0 µM", "result": 4, "unit": "%"}, {"measurement": "growth inhibition", "setting": "[11]; at 33.0 µM", "result": 13, "unit": "%"}, {"measurement": "growth inhibition", "setting": "[11]; at 100.0 µM", "result": 36, "unit": "%"}, {"measurement": "growth inhibition", "setting": "[12]; at 1.2 µM", "result": -2, "unit": "%"}, {"measurement": "growth inhibition", "setting": "[12]; at 3.7 µM", "result": 3, "unit": "%"}, {"measurement": "growth inhibition", "setting": "[12]; at 11.0 µM", "result": 6, "unit": "%"}, {"measurement": "growth inhibition", "setting": "[12]; at 33.0 µM", "result": 22, "unit": "%"}, {"measurement": "growth inhibition", "setting": "[12]; at 100.0 µM", "result": 13, "unit": "%"}, {"measurement": "growth inhibition", "setting": "[13]; at 1.2 µM", "result": 4, "unit": "%"}, {"measurement": "growth inhibition", "setting": "[13]; at 3.7 µM", "result": 13, "unit": "%"}, {"measurement": "growth inhibition", "setting": "[13]; at 11.0 µM", "result": 48, "unit": "%"}, {"measurement": "growth inhibition", "setting": "[13]; at 33.0 µM", "result": "79% (active)"}, {"measurement": "growth inhibition", "setting": "[13]; at 100.0 µM", "result": "87% (active)"}, {"measurement": "growth inhibition", "setting": "[14]; [15]", "result": 11, "unit": "%"}, {"measurement": "growth inhibition", "setting": "[14]; [16]", "result": "77% (active)"}, {"measurement": "growth inhibition", "setting": "[14]; at 50.0 µM", "result": "94.8% (active)"}]}]}
